VLA-4 inh = inhibition in human VLA-4 binding assay, primary screen, VLA-4 allosteric modulator project, MLPCN library, flow cytometry, VLA-4 expressing cells; AID 2557, 2010; ligand binding flow cytometry; Integrin alpha-4 (Homo sapiens), P13612; actives 0.2% (n = 330,000); inhibition, % (about 7 µM as worked out from the volumes in the protocol); in the data active = inhibition above about 50%
MEKK2wt PB1 HTS = modulators of MEK5 binding to wildtype MEKK2, primary screen, biochemical, multiplex bead flow cytometry, Alexa488-MEK5. Mitogen-activated protein kinase kinase kinase 2 (Homo sapiens), Q9Y2U5. Alexa488-MEK5 binding to MEKK2 WT; actives lie on both sides. binding response (% of control), % at 10 µM. actives 1.1% (n = 290,000); in the data active = binding response below about 67% or above about 130%
MEKK3 PB1 HTS = modulators of MEKK3-MEK5 PB1 binding, primary screen, biochemical, wildtype MEKK3, multiplex bead flow cytometry, Alexa488-MEK5; actives 1.4% (n = 290,000); binding response (% of control), % at 10 µM; bead-based flow cytometry, Alexa488-MEK5 binding to MEKK3; actives lie on both sides; 0 = blocked by unlabeled MEK5, 100 = vehicle;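 active = binding response more than 3 SD above or below the average of its plate-row segment, actives on both sides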;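 note: Alexa488 bead fluorescence after subtracting the streptavidin-only scavenger bead signal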
Target sequence (Q99759 whole entry, looked up): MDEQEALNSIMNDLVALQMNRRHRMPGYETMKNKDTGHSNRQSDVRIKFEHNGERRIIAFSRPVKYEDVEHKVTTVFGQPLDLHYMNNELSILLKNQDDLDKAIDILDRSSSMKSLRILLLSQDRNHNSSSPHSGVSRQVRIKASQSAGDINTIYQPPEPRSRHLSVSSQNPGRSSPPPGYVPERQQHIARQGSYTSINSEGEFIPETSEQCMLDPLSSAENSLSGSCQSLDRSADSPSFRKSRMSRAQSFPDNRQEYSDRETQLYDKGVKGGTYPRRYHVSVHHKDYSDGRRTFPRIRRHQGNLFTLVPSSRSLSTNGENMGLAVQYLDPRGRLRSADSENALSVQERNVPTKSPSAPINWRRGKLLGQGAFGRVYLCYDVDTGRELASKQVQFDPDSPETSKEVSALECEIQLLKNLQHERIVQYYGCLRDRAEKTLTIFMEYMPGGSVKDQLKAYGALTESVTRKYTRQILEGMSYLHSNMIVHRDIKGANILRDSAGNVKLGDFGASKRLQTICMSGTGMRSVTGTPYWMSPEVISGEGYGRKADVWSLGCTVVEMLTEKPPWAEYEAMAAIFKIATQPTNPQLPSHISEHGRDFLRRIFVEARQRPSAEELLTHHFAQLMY
MEKK2mut PB1 HTS = MEK5 binding signal on mutant MEKK2 PB1, primary screen, biochemical, multiplex bead flow cytometry, Alexa488-MEK5. Alexa488-MEK5 binding to MEKK2 mutant. percent response, % at 10 µM. actives 0.35% (n = 290,000). AID 1530, 2009; in the data active = percent response above about 24%, passing the limit was not always enough
An asterisk follows results filed as active; . = no result shown; ! = repeats disagree; [ ] = dose if it differs, or a comment. A selection: hits, their analogues and other compounds. The true share with any hit is near 2.2%.

SMILES | VLA-4 inh | MEKK2wt PB1 HTS | MEKK3 PB1 HTS | MEKK2mut PB1 HTS
CC1(N2CCOCC2)C(=O)c2ccccc2C1=O | 28.5 | 103.0 | 109.0 | 0.0
Cc1cc(C)c(OCC(O)CN2CCN(c3ccccn3)CC2)c(C)c1 (configuration not stated) | -4.9 | -8.0* | 106.0 | 3.0
Cc1ccc(-n2nc3c(N4CCC(C(=O)N5CCN(C)CC5)CC4)nnc(C)c3c2C)cc1 | 26.1 | 101.0 | 99.0 | -13.0
C(=N\NC1=Nc2cccc3cccc1c23)/c1cccnc1 | -198.8 | 11.0* | 96.0 | 9.0
COc1cc2ccccc2cc1C(=O)N(CCN(C)C)c1nc2ccc(C)cc2s1 | 23.0 | 135.0* | 100.0 | 9.0
COc1ccc(-c2coc3cc4oc(=O)cc(-c5ccccc5)c4cc23)cc1F | 11.1 | 106.0 | 132.0* | 0.0
COc1ccc(NC(=O)C2CCN(C(=O)c3cccs3)CC2)c(OC)c1 | 6.3 | 90.0 | 95.0 | -8.0
O=c1[nH]c(=S)[nH]c(O)c1N=Nc1ccc(-c2ccccc2)cc1[N+](=O)[O-] | . | -4.0* | 96.0 | 3.0
O=C(Nc1nnc(-c2ccccn2)o1)c1cccc(Cl)c1 | 0.7 | 96.0 | 87.0 | -6.0
COc1cc(C(=S)N2CCCC2)ccc1OCC(N)=O | 4.6 | 100.0 | 95.0 | 3.0
Cc1ccc(C(=O)NCCc2ccc(S(=O)(=O)N3CCCC3)cc2)cc1 | 0.2 | 98.0 | 100.0 | 0.0
O=c1c2[nH]c3ccccc3c2ncn1CCC1=CCCCC1 | 7.8 | 101.0 | 90.0 | 5.0
Cc1ccc([N+](=O)[O-])c(OCCCN2CCC(Cc3ccccc3)CC2)c1 | 17.1 | 143.0* | 111.0 | 15.0
COCCN(C(=O)CSc1nncn1-c1ccccc1)c1c(N)n(Cc2ccccc2)c(=O)[nH]c1=O | 9.0 | 99.0 | 101.0 | -1.0
CCN1CCN(S(=O)(=O)c2cc(OCC(=O)NC3CCCCC3)c(C)cc2Cl)CC1 | -2.3 | 3.0*[inhibitor] | 3.0*[inhibitor] | -15.0
CCOC(=O)c1cc2c(=O)n3ccccc3nc2n(C(C)C)c1=NC(=O)c1ccco1 | 4.5 | 91.0 | 97.0 | -3.0
O=C(CSc1nnc2ccccn12)N1CCc2ccccc21 | -1.3 | 91.0 | 88.0 | -5.0
CC1CCCCN1c1ncnc(N)c1[N+](=O)[O-] (configuration not stated) | -1.9 | 100.0 | 104.0 | -2.0
CCN(CC)CCNC(=O)c1ccc(NC(=O)c2ccc(Cl)c(S(=O)(=O)Nc3ccccc3OC)c2)cc1 | . | 147.0* | 104.0 | 12.0
O=C(O)CCNS(=O)(=O)c1ccc2c(c1)OCCCO2 | 12.8 | 106.0 | 104.0 | 1.0
COc1ccc2[nH]c(=O)c(CN(Cc3cccs3)C(=S)Nc3ccccc3)cc2c1 | -17.1 | -1.0* | 100.0 | -1.0
CN(C)CCOc1ccccc1Cc1ccccc1 | 8.0 | -18.0* | 78.0 | -2.0
O=C(Nc1cccs1)NC1CCCC1 | -4.0 | 99.0 | 100.0 | 4.0
O=c1ccccn1Cc1ccccc1F | 4.7 | 99.0 | 100.0 | 3.0
O=S1(=O)N=C(Nc2ccc(N3CCOCC3)cc2)c2ccccc21 | 5.3 | 37.0* | 100.0 | 48.0
SMILES | VLA-4 inh | MEKK2wt PB1 HTS | MEKK3 PB1 HTS | MEKK2mut PB1 HTS
O=C(C1CCN(Cc2ccc(Cl)cc2)CC1)N1CCN(C(c2ccccc2)c2ccccc2)CC1 | 24.4 | 145.0* | 106.0 | 49.0
Cc1ccc2c(c1)C1CCCC3C1N2CC(=O)N3Cc1ccccc1 (configuration not stated) | -15.9 | 18.0* | 100.0 | 18.0
CCS(=O)(=O)C1=NN2C(=N)/C(=C\c3ccc(OCCOc4cccc(OC)c4)c(OC)c3)C(=O)N=C2S1 | -0.9 | 93.0 | 102.0 | -1.0
COc1cccc(C2C3=C(N=c4s/c(=C\c5cccc(O)c5)c(=O)n42)c2ccccc2CC3)c1OC (configuration not stated) | -46.4 | 97.0 | 133.0* | 1.0
CN(C(=O)c1ccccc1C(=O)OCC(=O)Nc1cccc(Br)c1)c1ccccc1 | 12.6 | . | . | .
CCOc1ccc(NCc2cccn2-c2nnc(N3CCC(C(=O)NCCCN4CCCCC4C)CC3)s2)cc1 (configuration not stated) | -8.1 | 147.0* | 104.0 | 33.0*
COc1ccc(CNC(=O)CN2c3ccccc3S(=O)(=O)c3ccccc32)cc1 | 35.9 | 106.0 | 103.0 | 1.0
O=C(NCC1CCCO1)C(=O)N/N=C/c1ccc(OCc2ccccc2Cl)cc1 (configuration not stated) | 17.4 | . | . | .
Cc1cc(C)c2c(N)c(C(=O)Nc3ncc(C)s3)sc2n1 | -17.3 | 102.0 | 103.0 | 5.0
O=C(O)c1cc(O)c2c(c1)[C@@H]([C@H]1c3cc(C(=O)O)cc(O)c3C(=O)c3c(O[C@@H]4O[C@H](CO)[C@@H](O)[C@H](O)[C@H]4O)cccc31)c1cccc(OC3O[C@H](CO)[C@@H](O)[C@H](O)[C@H]3O)c1C2=O (some centres not stated) | 57.1* | . | . | .
Cc1ccc(-n2c(-c3ccc(Br)cc3)c[n+]3c2CCc2ccc4cccnc4c2-3)cc1 | 18.8 | 153.0* | 105.0 | 24.0
CCC1CN(C(=O)N2CCC(C(=O)Nc3ccccc3OC)CC2)c2ccccc2O1 (configuration not stated) | 4.1 | 102.0 | 102.0 | 3.0
CC(=O)N1CCN(C(=S)NCc2ccccc2)CC1 | 54.5* | 91.0 | 88.0 | -1.0
CC(C)=CCC/C(C)=C/CCC(C)NCCN1CCNCC1 (configuration not stated) | 5.5 | 224.0* | 110.0 | 48.0*
O=C(Nc1ccc(Nc2ccncc2)cc1)c1ccc(Nc2ccnc3ccc([N+](=O)[O-])cc23)cc1 | . | 72.0*[inhibitor] | 61.0*[inhibitor] | -13.0
CCCC(=O)NCCc1nc2ccccc2n1CCC | 2.4 | 101.0 | 100.0 | 6.0
Cc1cccc(NC(=O)c2ccc3nc(N4CCOCC4)sc3c2)c1C | 2.8 | 107.0 | 102.0 | 6.0
COc1ccccc1N1CCN(C(=O)C2C3C=CC4(CN(Cc5ccccc5Cl)C(=O)C24)O3)CC1 (configuration not stated) | 13.5 | 86.0 | 82.0*[inhibitor] | -2.0
COc1cccc(NC(=O)CCN2C(=O)c3cccc([N+](=O)[O-])c3C2=O)c1 | -1.0 | 105.0 | 103.0 | 3.0
CCC1CCCCN1CCCNC(=O)C1CCN(c2nnc(-n3cccc3)s2)CC1 (configuration not stated) | 2.7 | 141.0* | 102.0 | 14.0
CO/N=C1\CCCc2c(C(=O)NN)sc(SC)c21 | 21.0 | 88.0 | 91.0 | -5.0
CC1CCN(CCCNC(=O)c2ccc(N3CCCC3=O)cc2)CC1 | 2.7 | 101.0 | 97.0 | 2.0
